This is an account of results in PubChem BioAssay (NCI).

Among the test systems are DU-145 prostate; K-562 leukemia; MALME-3M melanoma; MDA-MB-231 breast; RXF 393 renal; SF-268 CNS; SF-295 CNS; SF-539 CNS; UACC-257 melanoma; M14 melanoma; HCT-15 colon; HT29 colon; SNB-75 CNS; SNB-19 CNS; U251 CNS; PC-3 prostate; SK-MEL-5 melanoma; UACC-62 melanoma; LOX IMVI melanoma; SK-MEL-28 melanoma.
Assay in all cases: NCI-60 one-dose screen, 48 h (100 = growth as untreated, 0 = no growth, -100 = all killed)
Common to all, as to conditions: 10 µM unless noted

Molecules are shown by their SMILES. Compounds without any hit were thinned out: in the full panel of roughly 83,000, 20% have a hit.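 Single-dose data. Exposure time 48 hours. Values below 10 considered active.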 A number with no mark means an inactive call. Active and inactive are the calls of the source.

In the case of `CNC(=O)c1cc(Oc2cccc3nc(NC(=O)Nc4cc(C(F)(F)F)ccc4Cl)ccc23)ccn1`, the growth in the experiment on DU-145 prostate was 78.6%; with K-562 leukemia, 80.9%; in the experiment on MALME-3M melanoma it was 69.2%; in the experiment with MDA-MB-231 breast it was 49.1%; in the experiment with RXF 393 renal, 73.7%; with SF-268 CNS it was 74.9%. Also, the growth in the experiment with SF-295 CNS is 106%; with SF-539 CNS it was 32.6%; in the experiment with UACC-257 melanoma, 98.3%; in the experiment on M14 melanoma, 95.1%; with HCT-15 colon, 90%; with HT29 colon, 89.8%. The growth with SNB-75 CNS is 68.9%; in the experiment on SNB-19 CNS, 102%; in the experiment on U251 CNS, 70.4%; in the experiment with PC-3 prostate, 96.5%; in the experiment on SK-MEL-5 melanoma, 80.2%; with UACC-62 melanoma it was 96.3%. Further, the growth was 63.9% in the experiment with LOX IMVI melanoma and 92.4% with SK-MEL-28 melanoma.

For `COc1ccc(/C=C/C(=O)c2ccc(NC(=O)CSc3nc4c([nH]3)c(=O)n(C)c(=O)n4C)cc2)cc1OC`, the growth in the experiment with DU-145 prostate is 97.4%; in the experiment with K-562 leukemia, 79.3%; in the experiment with MALME-3M melanoma, 95.9%; with MDA-MB-231 breast, 84.4%; in the experiment with RXF 393 renal it was 87.5%; with SF-268 CNS, 83%. In addition, the growth in the experiment on SF-295 CNS is 92.6%; in the experiment on SF-539 CNS, 80.1%; with UACC-257 melanoma it was 87.4%; with M14 melanoma it was 92.5%; with HCT-15 colon it was 89%; with HT29 colon, 103%. Besides, the growth with SNB-75 CNS is 82.3%; in the experiment with SNB-19 CNS it was 62.5%; with U251 CNS, 49.6%; in the experiment with PC-3 prostate it was 94.6%; in the experiment on SK-MEL-5 melanoma, 92%; in the experiment with UACC-62 melanoma it was 81.4%. Also, the growth in the experiment with LOX IMVI melanoma was 78.3%; with SK-MEL-28 melanoma, 95.7%.

Take `Cc1cccc(N2CCC(=O)NC2=S)c1`: the growth is 116% in the experiment with DU-145 prostate; 112% in the experiment on K-562 leukemia; 95.9% with MALME-3M melanoma; 89.9% with MDA-MB-231 breast; 115% in the experiment with RXF 393 renal; 99.4% in the experiment on SF-268 CNS. For the same molecule, the growth is 103% in the experiment on SF-295 CNS; 96.7% in the experiment with SF-539 CNS; 105% in the experiment on UACC-257 melanoma; 97.3% with M14 melanoma; 107% with HCT-15 colon; 113% in the experiment with HT29 colon. For the same molecule, the growth was 92.5% with SNB-75 CNS; 99.4% in the experiment on SNB-19 CNS; 104% with U251 CNS; 98.3% in the experiment with PC-3 prostate; 101% in the experiment on SK-MEL-5 melanoma; 96.4% in the experiment on UACC-62 melanoma. In addition, the growth is 97.2% in the experiment with LOX IMVI melanoma and 110% in the experiment on SK-MEL-28 melanoma.

In the case of `COc1cc(C(=O)n2nc(N3CCOCC3)c3cc(-n4cccc4)ccc32)cc(OC)c1OC`, the growth was 61.2% in the experiment on DU-145 prostate; 52.4% in the experiment on K-562 leukemia; 87.1% in the experiment with MALME-3M melanoma; 54.9% with MDA-MB-231 breast; -9.27% (active) with RXF 393 renal; 76.8% with SF-268 CNS. The growth with SF-295 CNS is 71.8%; with SF-539 CNS it was 79.9%; with UACC-257 melanoma it was 103%; in the experiment on M14 melanoma it was 52.7%; in the experiment with HCT-15 colon, 17.6%; in the experiment with HT29 colon, 62.4%. In addition, the growth in the experiment on SNB-75 CNS is 49.8%; in the experiment on SNB-19 CNS, 75.2%; in the experiment on U251 CNS it was 68.7%; with PC-3 prostate, 38%; with SK-MEL-5 melanoma, 64.3%; in the experiment on UACC-62 melanoma, 73.1%. For the same molecule, the growth is 88.7% in the experiment with LOX IMVI melanoma and 72.7% with SK-MEL-28 melanoma.

On to `CSC(SC)=C(C#N)c1nc2ccccc2s1`, for which the growth in the experiment on DU-145 prostate is 87.2%; in the experiment on K-562 leukemia, 47.4%; with MALME-3M melanoma, 67.9%; with MDA-MB-231 breast, 52.9%; in the experiment on RXF 393 renal, 95.8%; with SF-268 CNS it was 55.1%. In addition, the growth in the experiment with SF-295 CNS was 88.2%; with SF-539 CNS, 60.2%; in the experiment with UACC-257 melanoma, 54%; in the experiment with M14 melanoma, 48.1%; in the experiment on HCT-15 colon, 61.8%; in the experiment on HT29 colon, 97.2%. Besides, the growth is 74.3% with SNB-75 CNS; 66.9% in the experiment with SNB-19 CNS; 76.5% in the experiment on U251 CNS; 30% with PC-3 prostate; 27.9% in the experiment with SK-MEL-5 melanoma; 9.44% (active) in the experiment with UACC-62 melanoma. Moreover, the growth in the experiment with LOX IMVI melanoma is 84.1%; with SK-MEL-28 melanoma, 38.8%.

Consider `COc1cc2c(c(OC)c1OC)C(=O)CC(c1cccc(NC(=O)c3ccc(C#N)cc3)c1)O2` (stereo not given), for which the growth was 83.6% in the experiment on DU-145 prostate; 48.6% in the experiment with K-562 leukemia; 83.7% with MALME-3M melanoma; 79.9% in the experiment on MDA-MB-231 breast; 97.3% in the experiment on RXF 393 renal; 86.5% in the experiment with SF-268 CNS. Besides, the growth in the experiment on SF-295 CNS was 77.9%; with SF-539 CNS, 92.7%; with UACC-257 melanoma it was 72.3%; in the experiment on M14 melanoma it was 64.4%; in the experiment with HCT-15 colon, 75.7%; in the experiment with HT29 colon, 84.9%. Moreover, the growth is 74.9% in the experiment on SNB-75 CNS; 92% with SNB-19 CNS; 80.5% with U251 CNS; 53% in the experiment with PC-3 prostate; 43.2% in the experiment with SK-MEL-5 melanoma; 33.9% with UACC-62 melanoma. For the same molecule, the growth in the experiment with LOX IMVI melanoma is 65.7%; with SK-MEL-28 melanoma it was 90.6%.

Take `C#CC#CC#CC#CC#CC#CC#CC#CCC1OC[C@H](COC(=O)O[C@@H](C(=O)O[C@H]2C[C@@]3(O)[C@@H](OC(=O)c4ccccc4)[C@@H]4[C@]5(OC(C)=O)CO[C@@H]5C[C@H](O)[C@@]4(C)C(=O)[C@H](OC(C)=O)C(=C2C)C3(C)C)[C@@H](NC(=O)c2ccccc2)c2ccccc2)O1` (stereo not given in full): the growth in the experiment on DU-145 prostate is 17.3%; in the experiment with K-562 leukemia it was 15.5%; in the experiment on MALME-3M melanoma, 47.2%; with MDA-MB-231 breast, 35.3%; in the experiment on RXF 393 renal it was -2.06% (active); with SF-268 CNS, 45.9%. Besides, the growth was 15.2% in the experiment on SF-295 CNS; 8.47% (active) in the experiment with SF-539 CNS; 64.9% with UACC-257 melanoma; 1.84% (active) with M14 melanoma; 88% in the experiment with HCT-15 colon; 7.52% (active) with HT29 colon. Also, the growth with SNB-75 CNS is 7.72% (active); in the experiment on SNB-19 CNS, 27.9%; with U251 CNS it was 26.2%; with PC-3 prostate, 23.2%; in the experiment on SK-MEL-5 melanoma, 31.6%; with UACC-62 melanoma, 28.3%. Also, the values for the growth in the experiment on LOX IMVI melanoma and with SK-MEL-28 melanoma were 29.6% and 53.6%, respectively.
